Screening data deposited in PubChem BioAssay by National Center for Advancing Translational Sciences (NCATS).
Hits are enriched below; roughly 3.8% of the tested compounds scored in any of these assays.
PLK1 PBD inh – PLK1 (human) polo-box domain binding inhibition; Plk1 PBD binding of FITC phosphopeptide, fluorescence polarization; Potency, µM, for the others: max response, negative = inhibition, actives largely listed as inhibitors; P53350; 360,000 compounds, 2.8% hits; further: potency means the concentration at half of the fitted maximal effect; series mostly up to about 57 µM; on the % scale 0 is the no-effect control and ±100 the full control effect; nearly all actives have a fitted effect of over 65% in size
MBNL1-CUG inh – inhibitors of human MBNL1 binding to CUG repeat RNA. Potency, µM (titrated, usually from 57.5 µM), for inactives: top-dose activity change, negative = inhibition, actives largely listed as inhibitors. TR-FRET MBNL1-His/biotin-(CUG)12 binding, 665/545 ratio. 280,000 compounds, 0.036% hits. Q9NR56; active means well fitted inhibition curve with a large enough effect in the signal ratio, with a control signal flat, not every such curve was filed as active; inconclusive means small, poorly fitted or top-dose-only effect, or effect the other way, or a change in a side signal; inactive means no such curve, though single readings can be large or run the other way; the % refers to the signal ratio; further: potency means the concentration at half of the fitted maximal effect; on the % scale 0 is the no-effect control and ±100 the full control effect
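Ratiometric TR-FRET (665 over 545 nm, excitation 340 nm) tracks disruption of MBNL1-His/biotin-(CUG)12 complex after 60 min at room temperature, with compounds at 92 nM to 58 uM final.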
CBFb RUNX1 block – inhibitors of human CBF-beta and RUNX1 interaction | Q01196+Q13951 | AlphaScreen CBFb-His/RUNX1-biotin binding, biochemical | Potency, µM (top dose mostly 59.8 µM), without a hit: at the highest dose activity, negative = inhibition, actives largely listed as inhibitors | 230,000 tested, under 10 active | AID 1477; further: % of control where 0% means no effect
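AlphaScreen proximity signal reports loss of binding between His-tagged CBF-beta and biotin-labelled RUNX1, each at 30 nM. Proteins are pre-associated for 20 minutes, compounds added for 15 minutes, then beads for 90 minutes, all at ambient temperature.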
VDR inh – blocks the human vitamin D receptor; P11473; VDR-SRC2-3 peptide fluorescence polarization, 2 h; Potency, µM, for inactives: max response, negative = inhibition, most hits filed as inhibitors; 400,000 compounds, 0.93% hits; further: potency means the concentration at half of the fitted maximal effect; on the % scale 0 is the no-effect control and ±100 the full control effect
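FP read-out; VDR + SRC2-3 coactivator peptide; 23 nl compound by pintool; 2 h RT incubation; reagents held at 4 deg C, protected from light.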
KCNH2 3.1 inh – blocks the human KCNH2 3.1 channel isoform. U2OS KCNH2 3.1, thallium flux FluxOr; active compounds read low. activity change, % (tested at about 1.8 µM). 340,000 compounds, 0.95% hits;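 active means maximum activity change below -70%; inconclusive means maximum activity change from -70% to -50%; inactive means maximum activity change above -50%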;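 further: thallium influx rate constant from kinetic fluorescence after stimulation buffer; on the % scale 0 is the no-effect control and ±100 the full control effect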
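Kinetic fluorescence (2 min after stimulation buffer) measures Tl+ influx through KCNH2 3.1 expressed by viral transduction in U2OS cells; the rate constant is normalized against DMSO controls serving as positive and negative references.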
KCNH2 WT inh – inhibitors of human wildtype KCNH2 potassium channel; U2OS, BacMam KCNH2, thallium flux FluxOr; active compounds read low; activity change, % at 1.84 µM; 340,000 compounds, 0.37% hits; AID 720551;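 active means maximum activity change below -70%; inconclusive means maximum activity change between -70% and -50%; inactive means maximum activity change above -50%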; further: on the % scale 0 is the no-effect control and ±100 the full control effect
Target sequence (Q12809 whole entry, looked up): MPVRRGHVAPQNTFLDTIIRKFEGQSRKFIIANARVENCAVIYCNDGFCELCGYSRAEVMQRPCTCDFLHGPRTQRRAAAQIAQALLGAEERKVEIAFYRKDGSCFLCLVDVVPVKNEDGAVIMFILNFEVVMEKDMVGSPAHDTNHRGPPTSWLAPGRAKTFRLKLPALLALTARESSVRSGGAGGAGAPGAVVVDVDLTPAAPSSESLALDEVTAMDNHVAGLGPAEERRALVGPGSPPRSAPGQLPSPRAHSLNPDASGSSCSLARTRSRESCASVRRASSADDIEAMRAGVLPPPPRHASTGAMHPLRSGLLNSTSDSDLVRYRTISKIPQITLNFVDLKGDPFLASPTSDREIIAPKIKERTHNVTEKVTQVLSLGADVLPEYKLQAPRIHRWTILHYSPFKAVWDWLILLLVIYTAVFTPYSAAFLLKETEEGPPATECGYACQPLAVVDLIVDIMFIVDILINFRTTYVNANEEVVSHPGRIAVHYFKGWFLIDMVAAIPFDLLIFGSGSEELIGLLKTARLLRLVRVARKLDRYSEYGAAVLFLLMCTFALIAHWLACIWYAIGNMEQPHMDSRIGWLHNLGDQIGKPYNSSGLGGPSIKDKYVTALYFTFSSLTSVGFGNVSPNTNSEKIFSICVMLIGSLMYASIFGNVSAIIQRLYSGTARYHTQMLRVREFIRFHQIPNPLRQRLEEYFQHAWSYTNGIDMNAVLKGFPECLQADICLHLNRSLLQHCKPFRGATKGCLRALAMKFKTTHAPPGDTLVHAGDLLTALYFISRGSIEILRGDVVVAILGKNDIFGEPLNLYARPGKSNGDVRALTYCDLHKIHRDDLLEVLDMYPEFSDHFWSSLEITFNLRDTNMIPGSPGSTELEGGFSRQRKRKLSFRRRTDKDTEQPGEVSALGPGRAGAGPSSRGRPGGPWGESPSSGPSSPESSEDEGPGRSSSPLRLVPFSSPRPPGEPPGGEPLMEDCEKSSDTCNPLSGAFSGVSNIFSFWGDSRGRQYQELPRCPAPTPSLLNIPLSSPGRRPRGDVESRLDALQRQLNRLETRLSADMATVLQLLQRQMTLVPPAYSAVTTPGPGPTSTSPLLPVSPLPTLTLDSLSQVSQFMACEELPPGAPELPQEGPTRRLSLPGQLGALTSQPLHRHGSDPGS
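U2OS cells were transduced with wild-type KCNH2 virus (2.03 x 10^8 / mL) for 4 h at room temperature, then cultured overnight at 37 C. Thallium flux was read with FluxOr dye. Rate constants were normalized to DMSO controls.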
* hit, by the source's call; ? = inconclusive; · = no result shown; [ ] = dose if it differs, or a comment. Unless noted, the call rests on the fitted dose curve; in most records, active means well fitted curve in the direction sought with a large enough effect; inconclusive means small, poorly fitted or top-dose-only effect, or another doubt; inactive means no such curve, though single readings can be large; an effect the other way counts as inactive or inconclusive.

SMILES	PLK1 PBD inh	MBNL1-CUG inh	CBFb RUNX1 block	VDR inh	KCNH2 3.1 inh	KCNH2 WT inh
Cn1c(=O)n(CCCc2ccccc2)c(=O)c2c1nc1n2CCN1c1ccc(F)cc1	·	·	·	1%	·	·
CCCn1nc([N+](=O)[O-])c(C(C#N)c2nc3ccccc3o2)c(Cl)c1=O (centres undefined)	30µM*	?	-4%	?	15	33
CCOc1ccc(N(CC(=O)NC2CCCCC2)S(=O)(=O)c2c(C)noc2C)cc1	30µM*	6%	-4%	?	-2	-13
COC(=O)[C@@]1(Cc2ccc(OC)cc2)[C@@H]2C(=CC(=O)[C@H]2CC(=O)C(=O)N(C)C)CN1C(=O)c1ccccc1	-14%	22%	10%[2.36 µM]	79µM*	2	-2
CC(C)C[C@H]1COC(c2ccc(Br)cc2)=N1	·	·	0%[89.1 µM]	-10%	·	·
COc1cc(C(=O)OCc2cc(=O)n3ccsc3n2)cc(OC)c1OC	·	·	·	10%	·	·
O=c1c2ccccc2nnn1CSc1nnc(-c2cccs2)n1Cc1ccccc1	30µM*	1%	-1%	-18%	-20	27
CCCCOc1nc2ccccc2nc1C(C#N)C(=O)NC1CCCCC1 (centres undefined)	27µM*	15%	2%	-11%	8	-20
O=C(CNC(=O)c1[nH]cnc1C(=O)NC(c1ccccc1)c1ccccc1)OCc1ccccc1	24µM*	2%	·	-17%	?	-20
Cc1ccc(-c2noc(CSc3nnc(Cc4ccccc4)n3-c3ccc(Cl)cc3)n2)cc1	1%	-2%	-2%	-4%	-74*	4
O=[N+]([O-])c1c(NCCCO)cc(SCc2ccco2)c2nonc12	?	?	-3%	-25%	23	34
O=C(O)Cn1c(SCCOc2ccccc2F)nc2ccccc21	19µM*	2%	0%	-15%	10	4
CCN(CC)S(=O)(=O)c1ccc2oc(SCC(=O)Nc3cc(C)on3)nc2c1	6µM*	·	·	?	14	-3
CCOC(=O)C1CCN(C(=O)c2ccccc2NC(=O)c2nsc3ccccc23)CC1	·	·	·	1%	·	·
COc1ccc(-c2nc(CCNC(=O)c3c(F)cccc3Cl)cs2)cc1	·	·	·	-2%	·	·
COc1c(C)cc(S(=O)(=O)N2CCCC2)c(C)c1C	-1%	0%	1%	-14%	-13	1
N#Cc1ccc(OCc2nnc(SCC(=O)N3CCCc4ccccc43)n2-c2ccccc2)cc1	-8%	-3%	-2%	-23%	-14	-13
N/C(=N\OC(=O)c1ccc([N+](=O)[O-])cc1)c1cccnc1	-7%	?	-8%	-24%	5	11
O=C(CN1C(=O)c2ccc([N+](=O)[O-])cc2C1=O)NC1CCS(=O)(=O)C1 (centres undefined)	-11%	·	·	-8%	-3	3
CCC(C(=O)Nc1ccccc1OC)n1nc(C)c2sc3ccccc3c2c1=O (centres undefined)	·	·	·	7%	·	·
CCC(=O)Nc1ccc(N2CCOCC2)c(S(=O)(=O)Nc2ccc(Cl)cc2)c1	7.5µM*	·	·	?	1	7
COc1cc(OC)c(OC)cc1/C=N/n1c(COc2ccccc2)n[nH]c1=S	27µM*	-2%	·	-24%	-6	1
COc1ccc(C(=O)NC2CC2)cc1OC1CCN(C(C)CSC)CC1 (centres undefined)	-29%	-9%	·	-20%	-74*	-16
NC(CSC(c1ccccc1)(c1ccccc1)c1cccc2ccccc12)C(=O)O (centres undefined)	27µM*	·	·	?	-14	26
Cc1cccn2c(=O)c(C(=O)NCc3ccccc3Cl)c(O)nc12	·	·	·	-5%	·	·
SMILES	PLK1 PBD inh	MBNL1-CUG inh	CBFb RUNX1 block	VDR inh	KCNH2 3.1 inh	KCNH2 WT inh
CCOC(=O)N1CCN(C(=O)NC2CCCCC2)CC1	-1%	2%	1%	-10%	-71*	2
O=c1[nH]c2ccccc2c(O)c1-c1ccccc1	2%	-9%	10%	16%	4	-9
Cc1ccc(-c2nc(S(=O)(=O)c3ccc(F)cc3)c(N3CCN(c4ccccc4)CC3)o2)cc1	·	·	·	22%	·	·
c1ccc(C2=Nn3c(Cn4nnc5ccccc54)nnc3SC2)cc1	3%	0%	7%	9%	-3	1
COc1ccc(C(C#N)=C2C=C(Cl)C(=NO)C=C2Cl)cc1	21µM*	·	·	·	-11	-7
Cc1ccc(N2CCN(C(=O)C3CCN(c4ncnc5c4nc4n5CCCCC4)CC3)CC2)c(C)c1	·	·	·	1%	·	·
CC(C)C1C(C#N)=C(N)Oc2n[nH]c(C(C)(C)C)c21 (centres undefined)	3%	7%	5%	-6%	?	-3
Cc1ccccc1CNC(=O)c1oc2c(c1C)-c1nn(Cc3ccc(Cl)cc3)cc1CC2	·	·	·	6%	·	·
COC(=O)c1ccc2nc(NC(=O)CN3C(=O)CCC3=O)sc2c1	12µM*	-5%	18%	-1%	4	10
CCN(CC)S(=O)(=O)c1ccc2c(c1)c(=O)c(C(=O)NCc1ccccc1)cn2C	·	·	·	-1%	·	·
Cc1ccccc1CN(C)C(=O)COC(=O)CSc1ccc([N+](=O)[O-])cc1	-20%	·	·	-5%	-2	4
Nc1nonc1NN=C1CCCCC1	-6%	-5%	4%	20%	-80*	-11
COc1ccc(NC(=O)CSc2nc3c(c(=O)n2-c2ccccc2OC)SCC3)cc1	-3%	8%	3%	-3%	-8	23
CCn1c(Nc2ccccc2Cl)nc2ccccc21	27µM*	-1%	8%	-1%	1	-4
CC(Sc1nnc(C(F)(F)F)n1C)C(=O)Nc1ccc(S(N)(=O)=O)cc1 (centres undefined)	30µM*	?	-2%	-19%	8	-2
Cc1ccc(/C=C/c2nc3ccccc3[nH]2)o1	27µM*	?	-12%	-7%	-12	-3
Cc1ccc2c(c1)N(C(=O)CCC(=O)NCCCN1CCOCC1)CCO2	-11%	-2%	·	3%	-128*	-4
O=C(c1ccc(S(=O)(=O)Cc2cc(F)ccc2F)c([N+](=O)[O-])c1)N1CCOCC1	27µM*	·	·	·	-3	-12
CCc1nnc(NC(=O)CSCc2cc(=O)n3nc(C)sc3n2)s1	3.4µM*	-3%	·	?	-3	3
Cc1ccc(CN2CCN(/N=C/c3cc(Br)cc(Br)c3O)CC2)cc1	17µM*	?	-5%	?	-6	-1
